This passage reports outcome and AC50 results from PubChem BioAssay (EPA / NIEHS).

The structures appear in SMILES notation. The source made the active and inactive calls. How the source made its calls: active means hit-call score of the fitted dose curve at least 0.9, where 1 is the maximum; inactive means score below 0.9.

As usually defined, the AC50 is the concentration giving half of the maximal activity seen.

The nature of this assay: IUF_NPC4_neurite_length_120hr: Leibniz Research Institute for Environmental Medicine (IUF) 120-hour Neuronal Morphology Assay for Neurite Length (NPC4) (AID 2284302). As for the experimental part: IUF_NPC2-5 is a cell-based, multiplexed assay that uses hNPC, a human primary neural progenitor cells, with measurements taken at 72 or 120 hours after chemical dosing in a 96-well plate. Human neural progenitor cells (hNPC) are generated from human fetal brain cortex at gestational week (GW) 16-19. In the neural progenitor cell migration and differentiation assay (NPC2-5), hNPCs grown as spheres are plated on an extracellular matrix and migrate and differentiate out of the sphere core. The processes radial glia migration, neuronal and oligodendrocyte migration as well as neuronal differentiation, neuronal morphology and oligodendrocyte differentiation are studied using automated phase contrast imaging and automated fluorescence imaging in combination with high content image analysis. In parallel, the cell viability is assessed using an alamar blue viability assay and the cytotoxicity using a lactate dehydrogenase dependent membrane integrity assay.IUF_NPC4_neurite_length_120hr is one of 12 assay components measured from the IUF_NPC2-5 assay. The neurite length at 120 hr is the mean length in um of all neurons (see IUF_NPC3_neuronal_differentiation_120hr) that are identified by the skeletonization algorithm in Omnisphero.Data from the IUF_NPC4_neurite_length_120hr component was analyzed at the endpoint IUF_NPC4_neurite_length_120hr in the positive analysis fitting direction relative to DMSO as the negative control and baseline of activity. Using a type of differentiation reporter, gain or loss-of-signal activity can be used to understand developmental effects.
Culture protocol: After the cell expansion period the cells are cultured for up to four weeks in which they are passaged every week as described in 3.6. Between one to three days after passaging spheres at a size of 0.3 mm are picked for the test method. For the assessment of neural progenitor cell migration and differentiation, the spheres are plated on poly-D-lysine/laminin coated 96-well flat bottom plates in differentiation medium (N2) to initiate migration and differentiation. Thereby one 0.3 mm big sphere is plated in the middle of a well. The differentiation medium consists of DMEM and Ham's F12 at a ratio of 3 to 1 supplemented with 1% N2 and 1% penicillin and streptomycin. Within 5 days NPCs radially migrate out of the sphere core and differentiate into radial glia cells (nestin positive), neurons (TUBB3 positive), oligodendrocytes (O4 positive) and astrocytes (GFAP positive). Cultivation during the test method is performed at 37C and 5% CO2 at a ph of 7.2-7.6.Exposure: 0.3 mm big hNPC are plated in the already prepared test conditions. Exposure starts at day 0 of differentiation and is continued over five days of differentiation until the experiment is terminated. Cells are fed with fresh medium at day 3 of differentiation. Therefore, half of the test condition solution (e.g. solvent control or compound dilution) is replaced by freshly prepared test condition solution.Test Method: Migration distance and cytotoxicity is determined after 72 hours based on brightfield images of each well. The assay is terminated by the assessment of cell viability and cytotoxicity as well as cell fixation after 120 h. Immunocytochemistry is performed for Hoechst positive nuclei, TUBB3 positive neurons and O4 positive oligodendrocytes. On the ICC images, migration after 120 hours, neuronal and oligodendrocyte number, neuronal morphology and neuron/oligodendrocyte specific migration is assessed. immunocytochemical staining (ICC) generates an image for each sphere. The plates are scanned using an automated high content imaging device and all nuclei and their positions are determined automatically based on their intensity and size. Images are imported to the Omnisphero software to run the image analysis that measures the following endpoints. The method is set up for 8 test conditions including 7 compound concentrations and one SC. […]
Regarding `CC(C)COC(=O)c1ccccc1C(=O)OCC(C)C`, the outcome was inactive.
On the same count and under the same terms, to `CNC(=O)Oc1cccc2c1OC(C)(C)C2` belongs “inactive”.
As for `COP(=S)(OC)SCN1C(=O)c2ccccc2C1=O`, the call was inactive.
As for `CC(C)(C)C(O)(CCc1ccc(Cl)cc1)Cn1cncn1` (stereo not given), the compound was classed as inactive.
The same measure, in the same setting: under `OCCOCCO` stands “inactive”; under `[O-][Cl+]O`, “inactive”.
For the compound `O=P(OCCCl)(OCCCl)OCCCl`, the outcome was inactive.
For the compound `CCCCOC(=O)c1ccccc1C(=O)OCc1ccccc1`, the compound was called inactive.
As for `CCC[CH2][Sn]([Cl])([CH2]CCC)[CH2]CCC`, the half-maximal activity concentration (AC50) is 0.303 µM (active).
As for `COC(=O)Nc1nc2ccccc2[nH]1`, the AC50 was 8.96 µM (active).
